Bioassay records: PubChem BioAssay, National Center for Advancing Translational Sciences (NCATS)
Sampled rows, rich in hits. Any-hit rate of the full collection: about 3.2%.
AMA1 RON2 block – AMA1-RON2 (P. falciparum) interaction inhibition | 360,000 tested, 0.2% active | AlphaScreen AMA1-biotinylated RON2 peptide binding | Potency, µM (top dose mostly 58.2 µM), without a hit: top-dose activity change, negative = inhibition, usual class: inhibitors;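 note: 0% = vehicle wells and -100% = peptide control; nearly all actives have a fitted effect of over 45% in size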
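AMA1 (3D7) with his tag at 25 nM final met compounds first, then biotinylated RON2 peptide at 25 nM; detection used donor plus acceptor beads, 10 µg/mL apiece, read by AlphaScreen after 30 min at room temperature.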
RE007 growth inh – less growth of the S. pombe RE007 Vpr strain. Potency, µM (titrated, usually from 92.2 µM), inactives show at the top dose activity change, negative = less growth, usual class: inhibitors. S. pombe RE007 Vpr strain, BacTiter-Glo ATP luminescence, 24 h. 360,000 tested, 0.21% active. AID 651644; active = well fitted falling curve with a large enough effect; inconclusive = small, poorly fitted or top-dose-only effect; inactive = no such curve, though single readings can be large or run the other way; note: nearly all actives have a fitted effect of over 50% in size
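Fission yeast RE007 carrying one integrated HIV-1 vpr copy, seeded at OD 0.01 in PMG+AL medium with 23 nL pinned compound. Grown 24 h at 30 degrees; viability read by BacTiter-Glo luminescence after 5 min.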
Sm TGR block – inhibitors of Schistosoma mansoni thioredoxin glutathione reductase. purified TGR, DTNB reduction, TNB absorbance 405 nm. Potency, µM (highest dose often 114 µM), for inactives: at the top dose activity change, negative = inhibition, actives largely listed as inhibitors. AID 485364. 360,000 tested, 3% active. Q962Y6; note: nearly all actives have a fitted effect of over 60% in size
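TGR 20 nM + NADPH 100 uM (dispensed conc.), cpd preinc 15 min RT; start with NADPH (500 uM addition) then DTNB (15 mM addition). Kinetic TNB absorbance, 405 nm filter. Four-parameter Hill fit across titration.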
AmpC inh no detg – inhibitors of E. coli AmpC beta-lactamase without detergent; AID 485341; Potency, µM (doses to about 57.1 µM), for inactives: at the top dose activity change, negative = inhibition, actives largely listed as inhibitors; AmpC nitrocefin hydrolysis, absorbance 480 nm, 0.0001% Triton; 330,000 tested, 0.52% active; P00811;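 note: plate controls were no compound for no effect and no enzyme for full effect; nearly all actives have a fitted effect of over 20% in size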
Target sequence (P00811 whole entry, looked up): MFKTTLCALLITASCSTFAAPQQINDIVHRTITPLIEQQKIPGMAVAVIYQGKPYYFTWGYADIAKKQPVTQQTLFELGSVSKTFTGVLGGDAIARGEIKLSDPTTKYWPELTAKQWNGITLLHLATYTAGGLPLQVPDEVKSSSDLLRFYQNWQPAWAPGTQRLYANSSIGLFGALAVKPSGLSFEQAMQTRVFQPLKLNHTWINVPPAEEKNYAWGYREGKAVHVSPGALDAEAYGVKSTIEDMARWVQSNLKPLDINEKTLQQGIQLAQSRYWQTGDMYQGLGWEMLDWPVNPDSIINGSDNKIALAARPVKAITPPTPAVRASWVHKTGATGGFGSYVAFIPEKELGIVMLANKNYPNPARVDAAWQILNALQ
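AmpC (5.3 nM in the dispensed reagent) in 20 mM phosphate pH 7.0 with 0.01% (detergent screen) or 0.0001% Triton X-100 was preincubated with compounds for 15 min at room temperature. Nitrocefin was then added from an 800 uM solution, and hydrolysis was followed at 480 nm.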
AmpC detergent – AmpC beta-lactamase inhibition with detergent present | P00811 | AmpC hydrolysis of nitrocefin, absorbance 480 nm, 0.01% Triton | Potency, µM (doses to about 114 µM), inactives show at the top dose activity change, negative = inhibition, most hits filed as inhibitors | 370,000 tested, 0.041% active | AID 485294;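 note: 0% = no-compound wells and -100% = no-enzyme wells; nearly all actives have a fitted effect of over 25% in size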
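AmpC (5.3 nM in the dispensed reagent) in 20 mM phosphate pH 7.0 with 0.01% (detergent screen) or 0.0001% Triton X-100 was preincubated with compounds for 15 min at room temperature. Nitrocefin was then added from an 800 uM solution, and hydrolysis was followed at 480 nm.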
Active calls of the source: *; ? = inconclusive; nt = not tested or not shown; [ ] = another dose, or the depositor's remark. Unless noted, calls come from the whole dose curve; as a rule, active = well fitted curve in the direction sought with a large enough effect; inconclusive = small, poorly fitted or top-dose-only effect, or another doubt; inactive = no such curve, though single readings can be large; an effect the other way counts as inactive or inconclusive. Unless noted, % is set by controls: 0 for no effect and ±100 for the full control effect; potency is the fitted concentration of half-maximal effect.

SMILES	AMA1 RON2 block	RE007 growth inh	Sm TGR block	AmpC inh no detg	AmpC detergent
COCCn1c(C)cc(O)c(C(c2ccccc2)N2CCN(c3ccccc3)CC2)c1=O (centres undefined)	nt	nt	4.5µM*	nt	10%
CC(=Nc1ccccc1O)c1sc2ccccc2c1O	65%	?	0%	7.1µM*	-5%
O=C(/C=C/c1ccco1)c1ccc(O)cc1	nt	nt	3.5µM*	-31%	1%
Cc1cc(C)c2c(CC(=O)Nc3ccc(F)cc3)coc2c1	nt	nt	7%	nt	-10%
CCOc1ccc(N2C(=O)CC(N3CCN(c4ccc(Cl)cc4)CC3)C2=O)cc1 (centres undefined)	-4%	-2%	3.2µM*	-7%	-2%
O=C(CSc1nccn1Cc1ccccc1)NCc1ccccc1Cl	nt	nt	2%	nt	25%
CC1(C)CC(=O)C2=C(C1)OC(N)=C(C#N)C21CCC2(CC1)OCCO2	7%	-7%	22µM*	nt	-4%
COC(=O)c1ccccc1OCCCCN1CC(C)OC(C)C1 (centres undefined)	-5%	2%	3%	-26%	7%
COc1cn(CC(=O)Nc2ccc(C)cc2C)c(CN2CCCCC2)cc1=O	nt	nt	-2%	nt	-4%
CCCOc1ccc(C2Nc3cccc4cccc(c34)N2)cc1	-1%	0%	14µM*	52%	-12%
CCOC(=O)c1cnc2ccc(C(=O)OC)cc2c1NCCCN1CCOCC1	-13%	-8%	?	39%	?
COc1cccc2sc(N3CCN(C(=O)CS(=O)(=O)c4ccc(Cl)cc4)CC3)nc12	nt	nt	0%	nt	-7%
CC1(C)CC(=O)C2=C(C1)OC(N)=C(C#N)C21CCN(Cc2ccccc2)CC1	7%	0%	14µM*	-19%	?
Cc1cc(OCC(=O)Nc2ccc(-c3nc4cc(Cl)ccc4o3)cc2)cc(C)c1Cl	nt	nt	3%	nt	-9%
O=C(O)CCc1ccc(-c2ccccc2)n1CC(=O)Nc1ccccc1C(F)(F)F	nt	nt	40µM*	nt	12%
O=C(NCc1ccco1)c1ccc(S(=O)(=O)c2cccc(S(=O)(=O)N3CCOCC3)c2)cc1	-4%	13%	50µM*	-22%	-14%
Cc1nc(SCC(=O)N(C)Cc2ccco2)c2c(C)c(C)sc2n1	0%	-2%	45µM*	22%	-7%
CCc1nn2c(=O)cc(COC(=O)c3ccc(NC(=O)CCc4ccccc4)cc3)nc2s1	nt	nt	-1%	nt	3%
CCOc1ccc2[nH]c(=O)c(CN(Cc3nnnn3Cc3ccco3)C3CCCCC3)cc2c1	-2%	3%	5.6µM*	22%	18%
Cc1ccc(-c2nc(CS(=O)CC(=O)NCc3ccc4c(c3)OCO4)c(C)o2)cc1 (centres undefined)	9%	-25%	22µM*	23%	-13%
CCN(CC)c1ccc(/C=C/c2cccc[n+]2C)c(OC)c1	-4%	-28%	-15%	19%	?
Cc1ccc(NC(=S)Nc2ccc3cn[nH]c3c2)cc1C	-2%	-5%	-9%	-18%	-13%
Clc1ccccc1-c1nnc(SCc2nc(-c3ccccc3)no2)n1-c1ccccc1	nt	nt	0%	nt	2%
CCOc1ccccc1CNCc1c(C(=O)O)c(C)n(Cc2ccc(Cl)cc2)c1C	nt	nt	0%	nt	14%
Cc1ccccc1-c1nc(CS(=O)(=O)CC(=O)NC2CCCCC2C)c(C)o1 (centres undefined)	-8%	1%	?	45%	-14%
SMILES	AMA1 RON2 block	RE007 growth inh	Sm TGR block	AmpC inh no detg	AmpC detergent
Cc1ccc(-c2nn(-c3ccccc3)cc2/C=C(\C#N)c2cccc(C#N)c2)o1	11%	-7%	50µM*	-29%	-14%
CCCNC(=O)Cn1nc(-c2ccc(OC)cc2)c2cnc3ccc(F)cc3c21	nt	nt	-1%	nt	31%
COc1ccc(Br)cc1/C=c1\sc2nc(-c3ccco3)nn2c1=O	-9%	6%	13µM*	-47%	-8%
CNc1oc(-c2ccccc2F)nc1S(=O)(=O)c1ccc(C)cc1	6%	6%	14µM*	-48%	-3%
COCCCNC(=O)c1ccc(CS(=O)(=O)c2ccccc2OC)o1	4%	-8%	0%	-16%	3%
O=C1OC(C(=O)Nc2cc(C(F)(F)F)ccc2Cl)Cc2ccccc21 (centres undefined)	nt	nt	-2%	nt	-5%
O=C1c2ccc([N+](=O)[O-])cc2S(=O)(=O)N1Cc1ccccc1	-5%	?	18µM*	-25%	-2%
Cc1cc(C)cc(NC(=O)CSc2nc(-c3cccc(Cl)c3)nc3c2Cc2c(CO)cnc(C)c2O3)c1	nt	nt	35µM*	nt	13%
O=C1c2ccccc2NC(c2ccc(-c3cccs3)o2)N1O (centres undefined)	nt	nt	32µM*	-25%	4%
CC(=O)N1CCCc2cc(S(=O)(=O)N3CCCC(C(=O)Nc4cccc(Cl)c4C)C3)ccc21 (centres undefined)	nt	nt	8%	nt	2%
COc1ccc(Cn2c(=O)c3ccccc3n3c(-c4ccc(C)cc4)nnc23)cc1	nt	nt	0%	nt	22%
Cc1cccc(-n2cnc3cc(C(=O)NCc4ccccc4Cl)ccc32)c1	nt	nt	8%	nt	-4%
Cc1cccc(Cn2c(CN3CCCC(C)C3)nc3c2c(=O)n(C)c(=O)n3C)c1 (centres undefined)	nt	nt	5%	nt	-1%
CCc1ccccc1NC(=O)c1ccc2c(c1)N(Cc1cc(C)ccc1C)C(=O)c1ccccc1S2(=O)=O	nt	nt	-3%	nt	-10%
CC(=O)[C@@H]1[C@@H]2C(=O)N(c3ccc(F)c(Cl)c3)C(=O)[C@@H]2C2c3ccccc3C=CN21 (some centres undefined)	nt	nt	35µM*	-30%	2%
NCCSC1CC(=O)N(c2ccc(F)cc2)C1=O (centres undefined)	1%	-1%	?	0%	-5%
